Experimental data from PubChem BioAssay AID463173 (ICCB-Longwood Screening Facility, Harvard Medical School, 2010).
Hit rate of the full screen: of about 52,000 compounds, about 1,700 (3.3%) were called active. The sample holds actives, similar compounds and a random draw of the others, so the mix is not that of the screen. Cut-off read from the data, not from the text of the source: active = survival mostly below about 52% (no sharp cut-off); inactive = mostly above about 56%.

Each compound was assayed on Wild type (assay: S. aureus survival, RN4220 and DeltatarO strains – OD600, teichoic acid synthesis inhibitors, primary screen (AID 463173)). Conditions: S. aureus RN4220 wild type/DeltatarO growth, OD600, 18 h, stronger effect = lower value, screened at 18.75 µg/mL (by protocol).
In the case of Cc1cccc(OCC(=O)Nc2ccc(Cl)c(-c3nc4ncccc4o3)c2)c1C, the survival is reported as 38% (inactive).
CC(C)c1ccc(OCC(=O)Nc2cc(-c3nc4ncccc4o3)ccc2Cl)cc1 was tested, and the survival was 128% (inactive).
Brc1ccc2nc(SCCOc3ccccc3)[nH]c2c1 was tested, and the survival was 0% (active).
For Fc1ccc(C(NCCc2ccccc2)c2nnc(-c3ccccc3Cl)o2)cc1 (stereo not drawn), the survival was 94% (inactive).
With COc1ccccc1NC(=O)C(=O)NCC(c1ccc2c(c1)OCO2)N1CCN(C)CC1 (stereo not drawn) the survival was 81% (inactive).
For CCOc1ccc(-n2c(-c3ccc(OC)cc3)cc3c2CC(C)(C)CC3=O)cc1, the survival was 41% (inactive).
For CCOc1ccc(N2CC(NC(=O)CCc3ccccc3)CC2=O)cc1 (stereo not drawn), the survival was 78% (inactive).
With CN(Cc1ccccc1)C(=O)CSc1nc(-c2ccc(F)cc2)cc(C(F)(F)F)n1 the survival was -4% (active).
With CCCn1c(CNC(=O)c2ccc(F)cc2)nc2ccccc21 the survival was 69% (inactive).
For CCCc1nn2c(=O)cc(COC(=O)c3ccc(NC(=O)COc4ccccc4F)cc3)nc2s1, the survival was 121% (inactive).
In the case of Cc1nn(C(=O)c2ccc(Br)cc2)c(C)c1S(=O)(=O)N1CCOCC1, the survival is reported as 71% (inactive).
CCOc1ccc(-c2nc(Cn3c(=O)cc(C)c4c(C)nn(-c5ccc(C)cc5)c43)c(C)o2)cc1 was tested, and the survival was 87% (inactive).
For CSc1ccc(CCNC(=O)CCc2c(C)nc3ncnn3c2C)cc1, the survival was 71% (inactive).
In the case of CCOC(=O)c1sc2ccccc2c1S(=O)(=O)Nc1ccc(C(C)=O)cc1, the survival is reported as 90% (inactive).
In the case of Cc1ccc2nc3c(c(Nc4ccc(C)c(C)c4)c2c1)CCC3, the survival is reported as 39% (inactive).
CCOC(=O)c1cnc(NCc2ccc(OC)cc2OC)c2ccccc12 was tested, and the survival was 117% (inactive).
In the case of Cc1cc(C)c(S(=O)(=O)Nc2ccc3oc4c(c3c2)CCCC4)cc1C, the survival is reported as 72% (inactive).
In the case of CC(=O)c1ccc(S(=O)(=O)Nc2ccc(-c3cn4c(C)csc4n3)cc2)cc1, the survival is reported as -6% (active).
CC(=O)c1cccc(NC(=O)C2CCN(S(=O)(=O)c3ccc4[nH]c(=O)ccc4c3)CC2)c1 was tested, and the survival was 75% (inactive).
For Cn1c(=O)cc(OCC(=O)NCc2ccc(F)cc2Cl)c2ccccc21, the survival was 117% (inactive).
With CCCCSc1nc(-c2ccc(OC)cc2)ccc1C#N the survival was 28% (inactive).
With O=S(=O)(c1ccc(Cl)cc1)c1nc(-c2cccs2)oc1N1CCCCC1 the survival was 45% (inactive).
With CCC1=Nc2cc(C(=O)N3CCC(C)CC3)ccc2Sc2ccc(C)cc21 the survival was -1% (active).
With Cc1ccc(CS(=O)(=O)c2ncc(Cl)c(C(=O)Nc3nc4ccc(C)cc4s3)n2)cc1 the survival was 26% (inactive).
COc1ccc(-c2cc3nc(C)c(CCC(=O)N4CCN(c5ccc(F)cc5)CC4)c(C)n3n2)c(OC)c1 was tested, and the survival was 85% (inactive).
With CCCn1c2ccccc2c2cnn(CC(=O)NCC3CCN(Cc4ccccc4C)CC3)c(=O)c21 the survival was 14% (active).
Cc1oc2ncnc(N3CCOCC3)c2c1C(=O)N1CCN(c2cccc(C(F)(F)F)c2)CC1 was tested, and the survival was -6% (active).
CCOC(=O)Cc1c(C)nc2c(-c3ccc(Cl)cc3)c(C(F)(F)F)nn2c1C was tested, and the survival was 49% (inactive).
In the case of Oc1c(C(c2ccccc2)N2CCCC2)sc2nc(-c3ccco3)nn12 (stereo not drawn), the survival is reported as -3% (active).
For Cc1ccc(NC(=O)C(=O)NCC(c2cccnc2)N2CCN(Cc3ccccc3)CC2)cc1 (stereo not drawn), the survival was 85% (inactive).
CC(C)(Oc1ccc(Cl)cc1)C(=O)Nc1ccc(-c2nc3ncccc3o2)cc1 was tested, and the survival was 74% (inactive).
With O=C(CSc1nc2ccsc2c(=O)n1-c1ccc(Br)cc1)NCc1ccccc1 the survival was 80% (inactive).
CC1=C(C(=O)OCC2CCCCC2)C(c2ccc(Cl)cc2Cl)CC(=O)N1 (stereo not drawn) was tested, and the survival was 82% (inactive).
In the case of Cc1ccc(S(=O)(=O)Nc2cccc(-c3ccc(N4CCCCC4)nn3)c2)s1, the survival is reported as 64% (inactive).
CCc1ccc(Cn2c(CNS(=O)(=O)c3ccc(Cl)s3)nc3cccnc32)cc1 was tested, and the survival was 53% (inactive).
In the case of CCN1c2ccccc2-c2nc(SCC(=O)NCc3ccc(C)cc3)ncc2S1(=O)=O, the survival is reported as 79% (inactive).
In the case of Cc1c(Cl)cccc1NC(=O)C1CCN(c2ncnc3c2nc2n3CCCCC2)CC1, the survival is reported as 129% (inactive).
With Cc1ccccc1NC(=O)c1ccccc1NC(=O)c1ccccc1F the survival was 89% (inactive).
For CC1CCCN(C(=O)CSc2c3c(nc4cc(Cl)ccc24)CCCC3)C1 (stereo not drawn), the survival was -1% (active).
With Cc1ccccc1CNC(=O)c1ccc2c(c1)c(C)c(C)n2C the survival was 58% (inactive).
In the case of CCc1ccc(C(=O)CC2(O)C(=O)N(CCc3ccccc3)c3ccc(Cl)cc32)cc1 (stereo not drawn), the survival is reported as 5% (active).
With Cc1nc2c(C(=O)NCCc3ccc(Cl)cc3)c[nH]n2c(=O)c1Cc1ccc(Cl)cc1 the survival was -14% (active).
For CCOC(=O)c1ccc(CNS(=O)(=O)c2c(C)ccc3nsnc23)o1, the survival was 105% (inactive).
In the case of CCCCn1c(=O)c2oc3ccccc3c2n(Cc2ccc(OC)cc2)c1=O, the survival is reported as 115% (inactive).
In the case of CCC(=O)Nc1ccc(C(=O)CSc2nnc(-c3ccc(O)cc3)n2CC2CCCO2)cc1 (stereo not drawn), the survival is reported as 103% (inactive).
Cc1ccc(NC(=O)C(=O)NCCc2csc3nc(-c4ccccc4C)nn23)cc1Cl was tested, and the survival was 82% (inactive).
In the case of COC(=O)c1ccc(Cl)cc1NC(=O)N(Cc1ccc(C)o1)C1CCN(C(C)=O)CC1, the survival is reported as 76% (inactive).
With CCOCCn1ccc2c(OCC(=O)Nc3cccc([N+](=O)[O-])c3)cccc2c1=O the survival was 128% (inactive).
For CC1(C)CC(=O)C/C(=N\NC(=O)CCc2ccccc2)C1, the survival was 122% (inactive).
In the case of O=C(Nc1ccc2oc(-c3cccnc3)nc2c1)c1ccc(-c2cccc(OC(F)(F)F)c2)o1, the survival is reported as 80% (inactive).
With CC(=O)c1ccc(N2CCN(S(=O)(=O)c3ccc(-c4cc(C(F)(F)F)on4)s3)CC2)cc1 the survival was 72% (inactive).
For CS(=O)(=O)c1cccc(S(=O)(=O)c2cccc(S(C)(=O)=O)c2)c1, the survival was 86% (inactive).
For COc1ccc(CNC(=O)CN2C(=O)COc3ccc(S(=O)(=O)Nc4ccccc4)cc32)cc1, the survival was 87% (inactive).
In the case of CCOc1ccc(-c2nnc(SCC(=O)c3ccc(F)cc3)n2-c2ccccc2)cc1, the survival is reported as 153% (inactive).
In the case of Cc1ccc(S(=O)(=O)NCC(c2ccco2)N2CCOCC2)cc1 (stereo not drawn), the survival is reported as 78% (inactive).
For Cc1ccc(/C=C(\C#N)c2nc(-c3ccc(-c4ccccc4)cc3)cs2)cc1, the survival was 83% (inactive).
For CC1(C)NC(=O)N(CC(O)CN2C(=O)NC(C)(C)C2=O)C1=O, the survival was 117% (inactive).
In the case of CC1CCCN(C(=O)Cn2ncc3c([nH]c4ccccc43)c2=O)C1 (stereo not drawn), the survival is reported as 81% (inactive).
For Cc1ccc2nc(-c3ccccc3F)c(Nc3ccc(Cl)cc3)n2c1, the survival was 11% (active).
With CC1CCN(S(=O)(=O)c2ccc(S(=O)(=O)N3CCCN(Cc4ccccc4)C3)cc2)CC1 the survival was 107% (inactive).
For COc1cccc(-c2cc(C(=O)N3CCN(c4ccccc4OC)CC3)no2)c1, the survival was -9% (active).
In the case of Cn1c(C(=O)NCCc2ccccc2)cc2cc(S(=O)(=O)N3CCCCC3)ccc21, the survival is reported as 73% (inactive).
O=S(=O)(Nc1ccc(-c2ccc(N3CCCC3)nn2)cc1)c1ccc(OC(F)(F)F)cc1 was tested, and the survival was -6% (active).
In the case of CCCCN1CC(c2nc3ccccc3n2CCCCOc2ccc(C)c(C)c2)CC1=O (stereo not drawn), the survival is reported as 24% (inactive).
With O=C(Cn1nc(-c2ccc(Cl)cc2)ccc1=O)NCCc1ccccc1 the survival was 45% (inactive).
For CCc1cccc2c(-c3ccccc3)nc(SCC(=O)Nc3ccccc3)nc12, the survival was 88% (inactive).
CC(=O)Nc1c(C)nn(-c2ccccc2)c1N1CCC(C(=O)NCc2ccc(F)cc2)CC1 was tested, and the survival was -3% (active).
In the case of O=C(CSc1nc(-c2cccs2)nc2cc(=O)[nH]n12)Nc1cccc(C(F)(F)F)c1, the survival is reported as 128% (inactive).
In the case of Cc1ccc(OCCCCn2nnc3sc4c(c3c2=O)CCC(C)C4)cc1 (stereo not drawn), the survival is reported as 94% (inactive).
With O=C(c1ccco1)n1nc(-c2ccccc2)nc1NCc1ccc(Cl)cc1 the survival was 85% (inactive).
In the case of O=C(CSc1nc2c([nH]c3ccccc32)c(=O)n1-c1ccccc1)N1CCOCC1, the survival is reported as 75% (inactive).
CC(C)Oc1ccccc1-c1nc(SCC(=O)c2ccc(F)cc2)n[nH]1 was tested, and the survival was -5% (active).
For O=C(Nc1ccccc1)c1cccc(N2CCCC2=O)c1, the survival was 110% (inactive).
In the case of COC(=O)c1ccc(NC(=O)CSc2nc(=O)n(Cc3ccco3)c3c2CCC3)cc1, the survival is reported as 126% (inactive).
In the case of CCOC(=O)c1oc2c(c1C)-c1nn(Cc3ccc(Cl)cc3)cc1CC2, the survival is reported as 2% (active).
In the case of CCOc1ccc(C(=O)NCCc2sc(-c3ccc(F)cc3)nc2C)cc1, the survival is reported as 97% (inactive).
In the case of Cc1nn(C(=O)c2cc3sc(Br)cc3[nH]2)c(C)c1C, the survival is reported as 97% (inactive).
In the case of Cc1ccc(C)c(N2CCN(C(=O)c3ccc(NC(=O)c4nsc5ccccc45)cc3)CC2)c1, the survival is reported as 63% (inactive).
For Cc1ccc(-c2nc(NC(=O)CSc3ccc4ccccc4n3)ns2)cc1, the survival was 83% (inactive).
In the case of CCOC(=O)c1ccccc1NC(=O)COc1ccccc1-c1nnc(-c2ccccc2)o1, the survival is reported as 22% (inactive).
CCC(=O)N1CCc2cc(Br)cc(S(=O)(=O)N3CCC(C(=O)Nc4ccccc4CC)CC3)c21 was tested, and the survival was 89% (inactive).
For CSc1ccccc1-c1nnc(NC(=O)c2ccc3c(c2)OCCO3)o1, the survival was 123% (inactive).
c1ccc(-c2cc3ccsc3s2)cc1 was tested, and the survival was 111% (inactive).
For O=C(CSc1nc(-c2ccc(F)cc2)cc(C(F)(F)F)n1)NCc1ccccc1, the survival was 84% (inactive).
For CC1=Nc2cc(C(=O)N3CCC(C)CC3)ccc2Sc2ccc(Cl)cc21, the survival was 81% (inactive).
With COc1ccc(-n2ccnc(NCc3ccc(Cl)cc3)c2=O)cc1 the survival was 0% (active).
With CCOc1ccc2c(c1)c(=O)c(C(=O)c1ccc3c(c1)OCO3)cn2Cc1cccc(F)c1 the survival was 91% (inactive).
In the case of COc1ccc(-c2cn3c(n2)sc2cc(C(=O)Nc4cc(OC)cc(OC)c4)ccc23)cc1, the survival is reported as 98% (inactive).
